From PubChem BioAssay (NCATS)
Records with an inconclusive call do not appear. Calls of active or inactive are those of the source. Unless noted, the call rests on the fitted dose curve; in most records, active means well fitted curve in the direction sought with a large enough effect; inconclusive means small, poorly fitted or top-dose-only effect, or another doubt; inactive means no such curve, though single readings can be large; an effect the other way counts as inactive or inconclusive.

Legend:
[1] = molecular target: Cytochrome P450 1A2 (Homo sapiens) (UniProt P05177); assay: p450-cyp1a2 (AID 410; calls by dose curve; further: potency means the concentration at half of the fitted maximal effect)
Procedure, shortened: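 Read-out is luminescence from luciferin produced by CYP1A2 demethylation of Luciferin-ME (100uM, at Km). Detection reagent stopped the 60 min NADPH-dependent reaction; signals were normalized to 57 uM furafylline.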

[2] = NFAT Signaling Pathway (AID 444; active means well fitted curve in either direction with a large enough effect, not every such curve was filed as active;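 further: carbachol stimulus at about its EC50 of 1 µM final; on the % scale 0 is the no-effect control and ±100 the full control effect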); conditions: Jurkat NFAT-bla M1, carbachol, beta-lactamase ratio, 5 h; at 7.69 µM (top of the series) unless noted
Procedure, shortened: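 Jurkat cells carrying an NFAT-driven β-lactamase reporter and co-transfected muscarinic M1 receptor were treated with compound plus carbachol (1 uM final, an EC50 level) for 5 h at 37 °C. CCF4 loading followed for 1 h at RT; 460/530 nm ratio gave %activity.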

[3] = molecular target: Glucocorticoid receptor (Homo sapiens) (UniProt P04150); assay: GR-GFP Redistribution (AID 450;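 active means compounds whose dose series gives a full or clear partial fitted curve of increased nuclear translocation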; further: potency means the concentration at half of the fitted maximal effect); conditions: U2OS GR-GFP nuclear translocation, laser cytometry, 2 h
[4] = molecular target: 3',5'-cyclic-AMP phosphodiesterase 4B (Homo sapiens) (UniProt Q07343); assay: qHTS Assay for Inhibitors of PDE-IV (AID 607; active means well fitted activation curve with a large enough effect in the main read-out, with a control signal flat, not every such curve was filed as active; further: % of control where 0% means no effect)
Procedure, shortened: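 HEK293 ACTOne cells with CNG channel (1000/well), endogenous PDE4; membrane potential dye, compounds up to 22.9 uM final. Fluorescence Ex 535/Em 590; RO 20-1724 (100 uM final) as reference.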

[5] = molecular target: Cytochrome P450 3A4 (Homo sapiens) (UniProt P08684); assay: qHTS Assay for Activators of Cytochrome P450 3A4 (AID 885); further: nearly all actives have a fitted effect of over 65% in size
Procedure, shortened: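 Human CYP3A4 dealkylates Luciferin-PPXE to luciferin, which luciferase detection converts to light. Substrate was at its KM (25uM), buffer 200mM KPO4, reaction 60 min at RT.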

[6] = molecular target: Dual specificity protein kinase CLK4 (Homo sapiens) (UniProt Q9HAZ1); assay: qHTS Assay for Inhibitors of CDC-like Kinase 4 (Kinase-Glo Assay) (AID 1770); further: nearly all actives have a fitted effect of over 65% in size; further: potency means the concentration at half of the fitted maximal effect
Procedure, shortened: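 Readout: Kinase-Glo luminescence from ATP left after a 4.5 h room-temperature reaction of 25 nM Clk4 with 100 uM RS peptide and 1 uM ATP (final). Buffer: 25 mM Tris pH 7.5, 10 mM MgCl2.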

[7] = molecular target: Dual specificity protein kinase CLK4 (Homo sapiens) (UniProt Q9HAZ1); assay: qHTS Assay for Inhibitors of CDC-like Kinase 4 (ADP-Glo Assay) (AID 1771); further: nearly all actives have a fitted effect of over 70% in size; further: potency means the concentration at half of the fitted maximal effect
Procedure, shortened: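 In this ADP-Glo format, 1 uM ATP and 100 uM RS peptide served as substrates for 25 nM Clk4 in Mg2+/EGTA/DTT/Triton buffer; reactions ran 1 hr at room temperature before luminescent ADP quantification.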

[8] = molecular target: Dual specificity protein kinase CLK4 (Homo sapiens) (UniProt Q9HAZ1); assay: qHTS Assay for Inhibitors of CDC-like Kinase 4 (ADP-FP Assay) (AID 1795); further: nearly all actives have a fitted effect of over 60% in size; further: potency means the concentration at half of the fitted maximal effect
Procedure, shortened: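 FP readout: Orange Transcreener ADP2 tracer (4 nM) plus ADP antibody, read after 30 min at room temperature. Kinase step: 6.25 nM Clk4, 100 uM RS peptide, 1 uM ATP, pH 7.5, 1 h.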

[9] = molecular target: Lysosomal acid glucosylceramidase (Homo sapiens) (UniProt P04062); assay: Glucocerebrosidase-p2 (AID 348; in the data active means potency below about 10 µM; further: potency means the concentration at half of the fitted maximal effect); conditions: purified GBA, blue fluorogenic substrate, 40 min
Procedure, shortened: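 Normal human glucocerebrosidase (0.2 nM) with blue fluorogenic substrate (80 uM final) in citrate/phosphate pH 5.9 with 10mM sodium taurocholate, 0.01% tween-20; 40 min RT, NaOH/glycine stop; fluorescence Ex 365/Em 440; AC50 from a titration from 0.6 nM upwards.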

[10] = AP1 Signaling Pathway (AID 357; active means well fitted curve in either direction with a large enough effect, not every such curve was filed as active; further: on the % scale 0 is the no-effect control and ±100 the full control effect); conditions: ME-180 AP-1-bla reporter, EGF-induced, beta-lactamase ratio, 5 h; at 7.69 µM (top of the series) unless noted
Procedure, shortened: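 ME-180 cells with beta-lactamase reporter under AP-1 response element, stimulated with EC50 EGF; compounds tested in titration series, 5 h at 37 °C. CCF4 substrate added 2.5 h at room temperature; 460/530 nm emission ratio gave %activity and AC50.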

[11] = Stat Signaling Pathway (AID 446; active means well fitted curve in either direction with a large enough effect, not every such curve was filed as active;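 further: ME-180 cervical cancer cells given 40 pM IL-6 alongside compound; SIE-controlled beta-lactamase reporter measured as 460/530 nm FRET emission ratio; on the % scale 0 is the no-effect control and ±100 the full control effect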)
Procedure, shortened: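 Normalization used AC90 stimulation (300 pM IL-6) and AC90 inhibition (125 nM pan-JAK inhibitor at 40 pM IL-6). The underlying signal is SIE-driven beta-lactamase in ME-180 cells after 5 h IL-6 exposure with compound.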

[12] = molecular target: Glucocorticoid receptor (Homo sapiens) (UniProt P04150); assay: GR-EFC Redistribution (AID 451; calls by dose curve; further: potency means the concentration at half of the fitted maximal effect); conditions: CHO-K1 GR-EFC translocation, beta-gal luminescence, 2 h
Procedure, shortened: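 CHO-K1 cells stably expressing nuclear-localized β-gal enzyme acceptor and GR fused C-terminally to the enzyme donor fragment; ligand-driven nuclear translocation restores β-gal by complementation. Compounds titrated up to 46 uM final, 2 h at 37 °C; luminescence read.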

[13] = molecular target: Mitogen-activated protein kinase 10 (Mus musculus) (UniProt Q61831); assay: JNK3 AlphaScreen Assay (AID 530; active means well fitted curve in either direction with a large enough effect, not every such curve was filed as active;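 further: kinase came from lysate of stimulated human HepG2 cells; signal reports phosphorylation of biotinylated GST-cJun 1-79 at Ser73 with 10 µM ATP; on the % scale 0 is the no-effect control and ±100 the full control effect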)
Procedure, shortened: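 Biotinylated GST-cJun(1-79) served as substrate for JNK3 in HepG2 lysates stimulated with IL-1beta and TNF-alpha. ATP was 10 uM final, pH 7.6. Ser73 phosphorylation was quantified by AlphaScreen (680 nm excitation).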

[14] = molecular target: Ubiquitin carboxyl-terminal hydrolase 1 (Homo sapiens) (UniProt O94782); assay: Inhibitors of USP1/UAF1: Pilot qHTS (AID 504865);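 further: rhodamine fluorescence freed from ubiquitin-rhodamine substrate followed over time; top concentration of the series differs between compounds; on the % scale 0 is the no-effect control and ±100 the full control effect; nearly all actives have a fitted effect of over 35% in size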
Procedure, shortened: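 1nM USP1/UAF1 + cpd, 15 min RT; start w/ Ub-Rho 150nM final; kinetic FL 480/540 nm, 6 reads q60 s. Buffer 50mM HEPES pH 7.8, 0.5mM EDTA, 1mM TCEP, 0.01% Tween-20, 0.1 mg/ml BSA.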

[15] = molecular target: Cytochrome P450 3A4 (Homo sapiens) (UniProt P08684); assay: qHTS Assay for Inhibitors and Substrates of Cytochrome P450 3A4 (AID 884); further: potency means the concentration at half of the fitted maximal effect; nearly all actives have a fitted effect of over 50% in size
Procedure, shortened: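 Luminescent readout of luciferin produced by CYP3A4 (20 nM) dealkylation of Luciferin-PPXE, 25 uM (its KM). NADPH-driven reaction ran 60 min at RT after 10 min compound preincubation; data scaled to 57 uM ketoconazole as 100% inhibition.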

[16] = molecular target: Cytochrome P450 2D6 (Homo sapiens) (UniProt P10635); assay: qHTS Assay for Inhibitors and Substrates of Cytochrome P450 2D6 (AID 891); further: potency means the concentration at half of the fitted maximal effect; nearly all actives have a fitted effect of over 60% in size
Procedure, shortened: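 Luminescent read-out of luciferin formed by 5 nM human CYP2D6 demethylating 30 uM Luciferin-ME EGE (Km level) over 60 min at room temperature after NADPH regeneration addition. Data normalized to full inhibition by 1.43 uM quinidine.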

[17] = molecular target: Cytochrome P450 2C9 (Homo sapiens) (UniProt P11712); assay: qHTS Assay for Inhibitors and Substrates of Cytochrome P450 2C9 (AID 883); further: potency means the concentration at half of the fitted maximal effect; nearly all actives have a fitted effect of over 60% in size
Procedure, shortened: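 Human CYP2C9 (10nM) hydroxylated Luciferin-H (100uM, at its KM) to luciferin in 25mM KPO4. Compound was preincubated 10 min at 37C, then NADPH regeneration started a 60 min reaction at 37C. Luminescence was read after detection reagent, normalized to 57uM sulphaphenazole.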

Chain of Cytochrome P450 1A2 (Homo sapiens) (P05177 whole entry, looked up): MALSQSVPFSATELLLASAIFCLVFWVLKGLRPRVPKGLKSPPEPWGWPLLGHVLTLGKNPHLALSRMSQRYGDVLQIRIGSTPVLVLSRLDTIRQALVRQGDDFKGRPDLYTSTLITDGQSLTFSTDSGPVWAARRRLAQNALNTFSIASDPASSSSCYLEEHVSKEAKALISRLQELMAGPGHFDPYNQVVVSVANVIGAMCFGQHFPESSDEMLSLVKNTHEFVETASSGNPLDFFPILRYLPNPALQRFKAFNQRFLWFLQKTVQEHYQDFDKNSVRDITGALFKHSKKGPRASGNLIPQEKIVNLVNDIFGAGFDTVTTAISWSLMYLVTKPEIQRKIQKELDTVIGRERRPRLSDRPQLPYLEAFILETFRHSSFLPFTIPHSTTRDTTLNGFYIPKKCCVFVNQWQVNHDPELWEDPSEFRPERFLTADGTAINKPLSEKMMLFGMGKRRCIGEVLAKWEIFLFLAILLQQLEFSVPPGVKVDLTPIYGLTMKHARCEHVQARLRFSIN
Chain of Cytochrome P450 3A4 (Homo sapiens) (P08684 whole entry, looked up): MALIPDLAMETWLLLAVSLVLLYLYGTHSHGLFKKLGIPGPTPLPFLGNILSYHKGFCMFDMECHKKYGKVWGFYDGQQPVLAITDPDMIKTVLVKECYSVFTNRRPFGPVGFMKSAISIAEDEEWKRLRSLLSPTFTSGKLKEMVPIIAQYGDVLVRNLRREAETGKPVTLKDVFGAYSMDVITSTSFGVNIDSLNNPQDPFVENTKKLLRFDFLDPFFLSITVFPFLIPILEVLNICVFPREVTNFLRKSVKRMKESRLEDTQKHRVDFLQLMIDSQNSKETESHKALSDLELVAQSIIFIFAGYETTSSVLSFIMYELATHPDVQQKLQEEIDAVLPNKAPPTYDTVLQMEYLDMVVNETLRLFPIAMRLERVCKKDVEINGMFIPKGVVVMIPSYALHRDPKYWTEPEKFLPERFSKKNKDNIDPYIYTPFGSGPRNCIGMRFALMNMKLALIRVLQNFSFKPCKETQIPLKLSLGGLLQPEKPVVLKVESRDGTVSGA
Chain of 3',5'-cyclic-AMP phosphodiesterase 4B (Homo sapiens) (Q07343 whole entry, looked up): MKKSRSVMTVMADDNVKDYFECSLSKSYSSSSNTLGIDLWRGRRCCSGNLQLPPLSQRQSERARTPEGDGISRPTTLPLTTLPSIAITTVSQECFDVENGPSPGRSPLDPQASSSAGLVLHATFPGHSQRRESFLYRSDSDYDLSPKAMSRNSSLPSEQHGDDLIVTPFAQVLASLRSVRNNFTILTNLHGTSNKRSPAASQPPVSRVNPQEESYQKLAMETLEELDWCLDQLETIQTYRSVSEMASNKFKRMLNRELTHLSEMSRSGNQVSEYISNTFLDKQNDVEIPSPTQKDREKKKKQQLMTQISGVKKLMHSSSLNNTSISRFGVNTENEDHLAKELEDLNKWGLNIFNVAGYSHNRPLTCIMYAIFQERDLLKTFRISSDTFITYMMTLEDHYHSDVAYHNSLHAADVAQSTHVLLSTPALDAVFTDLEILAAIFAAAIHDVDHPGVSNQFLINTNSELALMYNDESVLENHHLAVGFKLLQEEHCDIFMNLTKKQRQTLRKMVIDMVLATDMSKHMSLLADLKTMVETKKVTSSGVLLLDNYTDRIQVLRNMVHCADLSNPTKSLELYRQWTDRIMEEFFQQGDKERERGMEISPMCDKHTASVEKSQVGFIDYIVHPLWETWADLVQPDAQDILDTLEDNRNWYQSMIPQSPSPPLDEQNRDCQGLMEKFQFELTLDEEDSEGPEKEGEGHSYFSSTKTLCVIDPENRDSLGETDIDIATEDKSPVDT
Chain of Glucocorticoid receptor (Homo sapiens) (P04150 whole entry, looked up, the tested form may be a part): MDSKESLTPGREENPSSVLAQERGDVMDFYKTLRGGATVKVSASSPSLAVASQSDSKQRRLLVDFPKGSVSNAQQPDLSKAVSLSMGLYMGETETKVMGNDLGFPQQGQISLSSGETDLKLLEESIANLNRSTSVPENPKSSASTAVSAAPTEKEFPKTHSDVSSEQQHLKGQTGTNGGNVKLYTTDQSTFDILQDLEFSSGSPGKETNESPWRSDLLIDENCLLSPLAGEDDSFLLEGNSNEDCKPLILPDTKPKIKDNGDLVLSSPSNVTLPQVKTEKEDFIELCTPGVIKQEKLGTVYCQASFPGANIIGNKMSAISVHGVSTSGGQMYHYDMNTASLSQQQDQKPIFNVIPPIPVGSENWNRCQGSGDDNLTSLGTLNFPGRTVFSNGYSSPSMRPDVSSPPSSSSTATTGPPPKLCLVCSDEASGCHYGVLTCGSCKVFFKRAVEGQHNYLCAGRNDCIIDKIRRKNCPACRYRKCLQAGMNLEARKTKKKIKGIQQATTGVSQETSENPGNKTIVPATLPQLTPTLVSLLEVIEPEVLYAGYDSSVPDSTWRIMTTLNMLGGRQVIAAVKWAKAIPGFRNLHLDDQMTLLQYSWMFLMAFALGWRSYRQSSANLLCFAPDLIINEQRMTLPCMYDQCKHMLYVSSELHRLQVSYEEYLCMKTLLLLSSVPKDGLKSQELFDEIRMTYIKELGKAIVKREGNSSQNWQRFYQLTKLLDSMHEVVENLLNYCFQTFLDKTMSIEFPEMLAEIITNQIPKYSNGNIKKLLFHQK
Chain of Ubiquitin carboxyl-terminal hydrolase 1 (Homo sapiens) (O94782 whole entry, looked up): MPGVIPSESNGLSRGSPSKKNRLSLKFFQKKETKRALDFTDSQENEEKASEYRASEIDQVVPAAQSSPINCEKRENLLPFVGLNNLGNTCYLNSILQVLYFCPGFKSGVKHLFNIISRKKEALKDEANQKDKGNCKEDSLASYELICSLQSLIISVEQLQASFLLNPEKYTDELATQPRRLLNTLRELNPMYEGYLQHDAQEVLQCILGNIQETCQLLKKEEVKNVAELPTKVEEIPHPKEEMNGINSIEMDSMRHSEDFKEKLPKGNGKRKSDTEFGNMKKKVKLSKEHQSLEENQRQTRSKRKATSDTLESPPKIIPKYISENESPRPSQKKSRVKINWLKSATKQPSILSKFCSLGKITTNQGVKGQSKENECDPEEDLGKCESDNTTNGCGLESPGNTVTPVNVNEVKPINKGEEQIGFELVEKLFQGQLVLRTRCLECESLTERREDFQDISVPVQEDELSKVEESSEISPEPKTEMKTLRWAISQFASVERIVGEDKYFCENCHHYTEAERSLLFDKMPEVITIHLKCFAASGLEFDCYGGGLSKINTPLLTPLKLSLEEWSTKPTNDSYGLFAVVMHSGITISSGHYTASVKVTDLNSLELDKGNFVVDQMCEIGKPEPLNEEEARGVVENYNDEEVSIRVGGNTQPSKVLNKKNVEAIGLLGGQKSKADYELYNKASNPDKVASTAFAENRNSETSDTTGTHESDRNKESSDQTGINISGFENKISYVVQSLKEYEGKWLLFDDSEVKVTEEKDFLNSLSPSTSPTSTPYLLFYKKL
Chain of Dual specificity protein kinase CLK4 (Homo sapiens) (Q9HAZ1 whole entry, looked up): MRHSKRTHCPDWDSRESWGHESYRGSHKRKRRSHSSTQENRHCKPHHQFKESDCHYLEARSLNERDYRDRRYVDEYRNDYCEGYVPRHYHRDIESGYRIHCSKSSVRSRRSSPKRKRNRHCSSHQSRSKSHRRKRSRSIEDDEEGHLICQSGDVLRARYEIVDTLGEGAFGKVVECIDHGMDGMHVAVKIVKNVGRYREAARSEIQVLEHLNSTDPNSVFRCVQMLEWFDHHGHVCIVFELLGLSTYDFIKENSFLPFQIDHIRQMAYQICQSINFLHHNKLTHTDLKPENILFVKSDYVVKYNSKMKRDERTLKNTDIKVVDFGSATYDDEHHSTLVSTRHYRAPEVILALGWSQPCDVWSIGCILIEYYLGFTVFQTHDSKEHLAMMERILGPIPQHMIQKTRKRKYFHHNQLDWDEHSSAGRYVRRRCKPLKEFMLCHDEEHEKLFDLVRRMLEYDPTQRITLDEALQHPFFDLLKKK
Chain of Lysosomal acid glucosylceramidase (Homo sapiens) (P04062 whole entry, looked up): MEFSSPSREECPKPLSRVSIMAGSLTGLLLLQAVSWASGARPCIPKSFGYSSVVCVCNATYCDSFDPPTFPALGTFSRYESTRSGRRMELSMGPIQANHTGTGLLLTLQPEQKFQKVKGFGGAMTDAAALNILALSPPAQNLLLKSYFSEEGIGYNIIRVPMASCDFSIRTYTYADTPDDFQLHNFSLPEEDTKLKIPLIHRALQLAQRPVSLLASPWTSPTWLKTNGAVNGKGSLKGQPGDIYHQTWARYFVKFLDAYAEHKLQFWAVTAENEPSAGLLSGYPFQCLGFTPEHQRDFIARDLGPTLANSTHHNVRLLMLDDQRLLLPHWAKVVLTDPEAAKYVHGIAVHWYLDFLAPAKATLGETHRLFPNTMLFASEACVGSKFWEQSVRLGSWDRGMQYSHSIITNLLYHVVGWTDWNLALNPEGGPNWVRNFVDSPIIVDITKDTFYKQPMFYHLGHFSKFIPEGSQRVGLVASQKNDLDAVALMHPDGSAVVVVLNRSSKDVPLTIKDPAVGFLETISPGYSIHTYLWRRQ
Chain of Cytochrome P450 2C9 (Homo sapiens) (P11712 whole entry, looked up): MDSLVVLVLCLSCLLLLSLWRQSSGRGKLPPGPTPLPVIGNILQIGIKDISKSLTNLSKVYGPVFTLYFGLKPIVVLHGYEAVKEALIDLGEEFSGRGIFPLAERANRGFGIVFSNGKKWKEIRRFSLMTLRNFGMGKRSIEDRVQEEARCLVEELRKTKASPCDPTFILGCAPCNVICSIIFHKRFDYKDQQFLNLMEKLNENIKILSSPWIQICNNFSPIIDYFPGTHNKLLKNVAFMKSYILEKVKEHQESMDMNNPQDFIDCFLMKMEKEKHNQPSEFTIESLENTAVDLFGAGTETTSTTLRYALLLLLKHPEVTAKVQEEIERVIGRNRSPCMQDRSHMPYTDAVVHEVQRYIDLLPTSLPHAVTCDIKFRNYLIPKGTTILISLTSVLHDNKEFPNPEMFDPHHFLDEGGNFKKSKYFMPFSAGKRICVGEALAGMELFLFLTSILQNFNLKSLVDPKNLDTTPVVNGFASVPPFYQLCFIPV

Cn1cc(-c2nc3cnc(N4CCNCC4)nc3n(CCc3ccccc3)c2=O)c2ccccc21
inactive: Potency [3] > 9.22 µM | Potency [4] | outcome [5] | Potency [6] | Potency [7] | Potency [8]
active: Potency [1] 15.8 µM | activity change, negative = inhibition [2] 91.4% [activator]

COc1ccc(Oc2ncc3nc(-c4cccc(C#N)c4)c(=O)n(CCC#N)c3n2)cc1
active: Potency [1] 25.1 µM
inactive: Potency [9] > 11.4 µM | activity change, negative = inhibition [10] -20.3% | activity change, negative = inhibition [2] 14.2% | outcome [11] | Potency [3] > 9.22 µM | Potency [12] > 46 µM | Potency [13] | Potency [6] | Potency [7] | Potency [8] | Potency [14]

COc1cccc(-c2nc(NC3CC3)c3ccccc3n2)c1
inactive: activity change, negative = inhibition [10] -6.5% | activity change, negative = inhibition [2] 1.07% | outcome [11] | Potency [3] > 46 µM | Potency [13] | outcome [5]
active: Potency [9] 2.73 µM | Potency [15] 1.26 µM | Potency [16] 7.94 µM | Potency [6] 7.08 µM | Potency [7] 7.08 µM | Potency [8] 2.82 µM

CN(C)c1ccc(-c2cncnc2NCCN2CCOCC2)cc1
active: Potency [1] 15.8 µM | Potency [15] 3.16 µM
inactive: Potency [9] > 11.4 µM | outcome [11] | Potency [3] > 46 µM | Potency [12] > 46 µM | Potency [13] | Potency [4] | outcome [5] | Potency [6] | Potency [7] | Potency [8] | Potency [14]

COCCn1c(=O)c(-c2ccccc2)nc2cnc(Oc3cccc(Cl)c3)nc21
active: Potency [1] 1 µM | Potency [17] 0.501 µM
inactive: activity change, negative = inhibition [2] -9.21% | outcome [11] | Potency [3] > 9.22 µM | Potency [13] | Potency [4] | outcome [5] | Potency [6] | Potency [7] | Potency [8] | Potency [14]

COCCn1c(=O)c(CCc2ccccc2)nc2cnc(N(C)C)nc21
active: Potency [1] 1.26 µM
inactive: Potency [9] > 11.4 µM | activity change, negative = inhibition [10] -26.9% | activity change, negative = inhibition [2] 3.37% | outcome [11] | Potency [3] > 9.22 µM | Potency [12] > 46 µM | outcome [5] | Potency [6] | Potency [7] | Potency [8] | Potency [14]

O=c1c(-c2cccc(F)c2)nc2cncnc2n1Cc1ccc(F)cc1
inactive: activity change, negative = inhibition [10] -9.74% | activity change, negative = inhibition [2] -4.79% | outcome [11] | Potency [3] > 9.22 µM | Potency [12] > 46 µM | Potency [13] | Potency [4] | Potency [6] | Potency [7] | Potency [8] | Potency [14]

COc1ncc2nc(CCc3ccccc3)c(=O)n(-c3ccccc3)c2n1
inactive: Potency [9] > 11.4 µM | activity change, negative = inhibition [10] -22.4% | activity change, negative = inhibition [2] -14.3% | Potency [3] > 9.22 µM | Potency [12] > 46 µM | Potency [13] | Potency [4] | Potency [6] | Potency [7] | Potency [8] | Potency [14]
active: Potency [1] 12.6 µM

COc1ccccc1-c1nc(N2CCN(C)CC2)c2ccccc2n1
active: Potency [1] 12.6 µM
inactive: activity change, negative = inhibition [10] 9.75% | activity change, negative = inhibition [2] 4.89% | outcome [11] | Potency [3] > 46 µM | Potency [12] > 46 µM | Potency [13] | Potency [4] | outcome [5] | Potency [6] | Potency [7] | Potency [8] | Potency [14]

CN1CCN(c2ncc3nc(-c4cccc(C#N)c4)c(=O)n(CCc4ccccc4)c3n2)CC1
inactive: Potency [9] > 11.4 µM | activity change, negative = inhibition [10] 11.8% | activity change, negative = inhibition [2] -0.0285% | outcome [11] | Potency [3] > 9.22 µM | Potency [12] > 46 µM | Potency [4] | Potency [6] | Potency [7] | Potency [8] | Potency [14]

CN(C)C(=O)c1ccc(-c2nc(N3CCOCC3)c3ccccc3n2)cc1
inactive: activity change, negative = inhibition [10] 0.443% | activity change, negative = inhibition [2] 21.6% | outcome [11] | Potency [3] > 46 µM | Potency [12] > 46 µM | Potency [13] | Potency [4] | Potency [6] | Potency [7] | Potency [8] | Potency [14]

COCCn1c(=O)c(-c2cccc(C#N)c2)nc2cnc(Oc3cccc(Cl)c3)nc21
inactive: activity change, negative = inhibition [10] -5.9% | activity change, negative = inhibition [2] -4.85% | outcome [11] | Potency [3] > 9.22 µM | Potency [12] > 46 µM | Potency [13] | Potency [4] | Potency [6] | Potency [7] | Potency [8] | Potency [14]
